The panel holds about 83,000 compounds, 20% with a hit somewhere; the sample as a whole holds those more often.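 Percent growth is the endpoint: 0 to 100 indicates growth inhibition (40 means 60% inhibition), 0 means no net growth, and negative values indicate cell death.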 A number with no mark means an inactive call. Active and inactive are the calls of the source. The calls were made as follows: active = growth percent below 10; inactive = the rest.

The assay has as its system SK-MEL-28 melanoma. Put plainly: NCI-60 one-dose screen, 48 h (100 = growth as untreated, 0 = no growth, -100 = all killed). The note with it: 10 µM unless noted.
For `COC(=O)[C@]12CC[C@@H](C)[C@H](C)[C@@H]1C1=CC[C@@H]3[C@@]4(C)C(C=O)=C[C@@](C)(COC(C)=O)[C@@H]4[C@H](O)C[C@@]3(C)[C@]1(C)CC2`, the growth was -52.6% (active).
With `CCc1c2c(nc3ccc(OC(=O)OCc4ccc(B5OC(C)(C)C(C)(C)O5)cc4)cc13)-c1cc3c(c(=O)n1C2)COC(=O)[C@]3(O)CC` the figure was -0.304% (active); with `N#Cc1c(N2CCNCC2)nc2sc3cc(Cl)c(Cl)cc3n2c1=N`, 120%; with `Cc1ccc(/C=C/c2c(C(=O)/C=C/c3ccc(C(F)(F)F)cc3)c(C)nc3ccccc23)cc1`, -63.2% (active).
Turning to `COc1ccc2c(c1)[nH]c(=O)c1c3cccnc3cn21`, the growth was 70.8%.
With `COc1ccc2c(c1)C(=O)/C(=C/c1cccc(OCC(=O)Nc3nc(C)c(C)s3)c1)O2` the figure was 11.2%; with `COc1cccc(-c2nn(-c3ccccc3)cc2-c2ccnc(NCCNC(=O)c3ccccc3)c2)c1`, 88.3%.
Take `COC(=O)/C=C1\S/C(=N\NS(=O)(=O)c2ccc(C)cc2)N(c2ccccc2)C1=O`: the growth was 104%.
With `Cc1ccc(-c2cc3c(cc2O)C2CCCCC2(N2CCOCC2)O3)cc1` (configuration not stated) the figure was 111%.
For the compound `CCOc1ccccc1-c1cc(-c2cccs2)c(C#N)c(=O)[nH]1`, the growth is 94.6%.
Take `N#Cc1nc(C#N)c(Sc2ccccc2)c(Sc2ccccc2)c1Sc1ccccc1`: the growth is -84.3% (active).
`CCN1CCN(c2cc(C)nc(NCc3cc(Nc4ccnc5cc(Cl)ccc45)ccc3F)n2)CC1`: the growth is 93.3%.
